Reference: PubChem BioAssay (EPA / NIEHS)
“And” between values parts separate entries of the source, which are not always exact repeats. Equal entries are not always repeated. Results filed as inconclusive are left out. A structure can be active in one record and inactive in another. The source made the active and inactive calls. How the source made its calls: active means hit-call score of the fitted dose curve at least 0.9, where 1 is the maximum; inconclusive means response in the unintended direction; inactive means score below 0.9.

These compounds were tested against Estrogen receptor beta (Homo sapiens) (UniProt Q92731) (assay: OT_ER_ERbERb_0480: Odyssey Thera (OT) 8-hour HEK293T Protein-Complementation Assay for Estrogen Receptor-beta/-beta Homodimer (AID 2283357)).
Sequence of Estrogen receptor beta (Homo sapiens) (Q92731 whole entry, looked up, the tested form may be a part): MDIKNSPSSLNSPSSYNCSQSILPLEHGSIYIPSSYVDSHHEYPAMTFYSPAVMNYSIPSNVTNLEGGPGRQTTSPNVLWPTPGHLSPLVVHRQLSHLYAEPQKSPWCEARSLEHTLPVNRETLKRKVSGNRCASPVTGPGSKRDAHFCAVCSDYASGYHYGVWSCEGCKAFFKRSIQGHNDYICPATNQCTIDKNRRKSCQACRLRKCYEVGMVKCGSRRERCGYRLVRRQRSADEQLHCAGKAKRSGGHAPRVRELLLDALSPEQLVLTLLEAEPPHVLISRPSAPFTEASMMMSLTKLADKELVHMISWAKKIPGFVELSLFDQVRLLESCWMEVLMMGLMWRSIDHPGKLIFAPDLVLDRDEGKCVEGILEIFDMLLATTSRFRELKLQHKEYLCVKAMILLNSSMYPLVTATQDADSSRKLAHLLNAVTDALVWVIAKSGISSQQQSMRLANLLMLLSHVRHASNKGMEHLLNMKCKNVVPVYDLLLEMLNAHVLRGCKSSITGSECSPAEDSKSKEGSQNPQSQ
Procedure, shortened: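 Homodimerization of ER-beta LBD measured by protein-fragment complementation in HEK293T; 8 h dosing; fixed, Draq5 counterstain; fluorescence intensity gain over DMSO baseline, positive fitting direction; laser scanning cytometry.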

SMILES | outcome | AC50
CCN(CC)c1ccccc1 | inactive | –
Cc1ccc([N+](=O)[O-])cc1C | inactive | –
CCOP(=S)(OCC)SCSCC | inactive | –
O=S1(=O)OCC2C(CO1)C1(Cl)C(Cl)=C(Cl)C2(Cl)C1(Cl)Cl (stereo not drawn) | inactive | –
O=P(OCC(Br)CBr)(OCC(Br)CBr)OCC(Br)CBr (stereo not drawn) | inactive | –
c1ccc(OP(Oc2ccccc2)Oc2ccccc2)cc1 | inactive | –
CC1(C)CN=C(NN=C(/C=C/c2ccc(C(F)(F)F)cc2)/C=C/c2ccc(C(F)(F)F)cc2)NC1 | inactive | –
Nc1cc2c3c(c1)C(c1ccccc1)=N[C@@H](NC(=O)c1cccnc1)C(=O)N3CC2 | inactive | –
O=P(Oc1ccccc1)(Oc1ccccc1)Oc1ccccc1 | – | 12.2 µM (active)
CCCCC(CC)COC(=O)c1c(Br)c(Br)c(Br)c(Br)c1C(=O)OCC(CC)CCCC (stereo not drawn) | inactive | –
Cc1ccc(O)cc1C | inactive | –
CCCCN(CC)C(=O)SCCC | inactive | –
CCCCc1ccccc1 | inactive | –
FC(F)(F)c1ccc(Cl)cc1 | inactive | –
CCCCN(CCCC)SN(C)C(=O)Oc1cccc2c1OC(C)(C)C2 | inactive | –
COCCOCCO | inactive | –
O=C(O)CF | inactive | –
CCNc1nc(Cl)nc(NC(C)(C)C)n1 | inactive | –
CCCCC(CC)COP(=O)(Oc1ccccc1)Oc1ccccc1 (stereo not drawn) | inactive | –

SMILES | outcome | AC50
CC(C)(C)N(NC(=O)c1ccc(Cl)cc1)C(=O)c1ccccc1 | inactive | –
CCCCOCCOP(=O)(OCCOCCCC)OCCOCCCC | inactive | –
CCOP(=S)(Oc1ccc([N+](=O)[O-])cc1)c1ccccc1 (stereo not drawn) | – | 26.4 µM (active)
CCC(C)(C)c1ccc(O)cc1 | – | 2.41 µM (active)
CCOc1ccc(C(C)(C)COCc2cccc(Oc3ccccc3)c2)cc1 | inactive | –
ClC1=C(Cl)C2(Cl)C3C(Cl)C(Cl)CC3C1(Cl)C2(Cl)Cl (stereo not drawn) | inactive | –
CCCCCCCc1ccc(O)cc1 | inactive | 12.2 µM (active) and 13.3 µM (active) and 12.3 µM (active)
O=NN1CCCC1 | inactive | –
O=C(O)C1C(C(=O)O)C2(Cl)C(Cl)=C(Cl)C1(Cl)C2(Cl)Cl (stereo not drawn) | inactive | –
CC(C)(C)OOC(C)(C)C | inactive | –
COC(N)=O | inactive | –
Nc1ccc2ccccc2c1 | inactive | –
CCOC(=O)c1ccccc1N | inactive | –
c1cc2c3c(cccc3c1)CC2 | inactive | –
O=c1ssc(Cl)c1Cl | inactive | –
O=C(CBr)OCc1ccccc1 | inactive | –
CCCCc1ccc(O)cc1 | – | 10.5 µM (active)
c1ccc2c(c1)Nc1ccccc1S2 | inactive | –
